# Measurements from the supplement of paper PMC9135407.
# Values joined by “and” are separate entries in the source; they are usually repeats but may differ in a detail not shown here. Identical values can stand only once. Counter-ions that a name gives are not always drawn. The whole screen tested about 5,800 compounds, of which about 620 (11%) showed activity. This excerpt belongs to a sample that is enriched for actives. A number with no mark means an inactive call.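 The calls were made as follows: active = score above a cut-off or among the top three wells of a plate; in these data no inactive exceeds 0.85.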
# Tested on: primary human hepatic stellate cells (donor 1)
# Assay: scaled lipid accumulation score (0 = DMSO-like, 1 = nortriptyline-like); higher = stronger HSC inactivation (lipid re-accumulation), active = hit call of the paper
# Conditions: 48 h
# [1] = library stock concentration: 3.33 mM
# [2] = library stock concentration: 10 mM
# [3] = library stock concentration: 80 uM
# [4] = library stock concentration: 400 uM
# [5] = library stock concentration: 2 mM
# [6] = library stock concentration: 1 mM
smiles,measurement,setting,value
c1ccc(Cn2c(-c3ccc(OCC(C4CCNCC4)n4c(-c5ccccc5)nc5ccccc54)cc3)nc3ccccc32)cc1 (configuration not stated) [Deltarasin],scaled lipid accumulation score,[1],0.766
same,scaled lipid accumulation score,[2],0.104
O=c1[nH]c(=S)[nH]c(-c2ccccc2)c1Cc1c(O)ccc2ccccc12 [Cambinol],scaled lipid accumulation score,[2],0.124
CC(C)CC(=O)Nc1n[nH]c2c1CN(C(=O)C1CCN(C)CC1)C2(C)C,scaled lipid accumulation score,[3],≤ 0
same,scaled lipid accumulation score,[4],0.21
same,scaled lipid accumulation score,[5],0.029
same,scaled lipid accumulation score,[1],0.199
same,scaled lipid accumulation score,[2],≤ 0 and 0.015
Cc1nc(Nc2n[nH]c3c2CN(C(=O)N[C@H](CN(C)C)c2ccccc2)C3(C)C)c2sccc2n1 [listing 1 of 2 here],scaled lipid accumulation score,[2],0.887 (active)
Cc1nc(Nc2n[nH]c3c2CN(C(=O)N[C@H](CN(C)C)c2ccccc2)C3(C)C)c2sccc2n1 [listing 2 of 2 here],scaled lipid accumulation score,[3],≤ -0.016
same,scaled lipid accumulation score,[4],0.092
same,scaled lipid accumulation score,[5],0.522
same,scaled lipid accumulation score,[1],≤ -0.009
same,scaled lipid accumulation score,[2],0.594
Cc1nn(C)c(COc2ccc(N3CCN(S(=O)(=O)N(C)C)CC3)cc2)c1-c1cccc2c(CCCOc3cccc4ccccc34)c(C(=O)O)n(CCN3CCOCC3)c12,scaled lipid accumulation score,[3],≤ -0.001
same,scaled lipid accumulation score,[4],≤ -0.001
same,scaled lipid accumulation score,[5],≤ -0.001
same,scaled lipid accumulation score,[2],≤ -0.001
CCCCCCCCCCCCCCCCCCN(CCCCCCCCCCCCCCCCCC)CCCN(CCO)CCO [Avridine],scaled lipid accumulation score,[2],≤ 0
N[C@@H](Cn1ccc(=O)c(O)c1)C(=O)O [L-Mimosine from Koa hoale seeds],scaled lipid accumulation score,[2],≤ 0
c1cc(OCCN2CCCCC2)cc(-c2n[nH]c3ccc(-c4nnc[nH]4)cc23)c1,scaled lipid accumulation score,[3],≤ -0.016
same,scaled lipid accumulation score,[4],≤ -0.016 and ≤ -0.005
same,scaled lipid accumulation score,[5],≤ -0.016 and 0.022
O=C(c1ccc(OCCN2CCCCC2)cc1)c1c(-c2ccc(O)cc2)sc2cc(O)ccc12 [Raloxifene HCl],scaled lipid accumulation score,[1],≤ 0
same,scaled lipid accumulation score,[2],0.575
O=C(OCCN1CCCCC1)c1c[nH]c2ccccc12,scaled lipid accumulation score,[2],0.289
O=C(c1ccc(OCCN2CCCCC2)cc1)c1c(-c2ccc(O)cc2)sc2cc(O)ccc12,scaled lipid accumulation score,[2],0.798
c1ccc(-c2nn3c(c2-c2ccnc4cc(OCCN5CCOCC5)ccc24)CCC3)nc1,scaled lipid accumulation score,[3],≤ -0.001
same,scaled lipid accumulation score,[4],≤ -0.001
same,scaled lipid accumulation score,[5],≤ -0.001
same,scaled lipid accumulation score,[2],≤ -0.001
c1cc(OCCN2CCCCC2)cc(-c2n[nH]c3ccc(-c4ncn[nH]4)cc23)c1,scaled lipid accumulation score,[2],1.72 (active)
O=C(c1ccc(OCCN2CCCCC2)cc1)c1c(-c2ccc(O)cc2)sc2cc(O)ccc12 [Raloxifene hydrochloride],scaled lipid accumulation score,,0.032
same,scaled lipid accumulation score,[2],0.661 and 0.376
Cl.c1cc(OCCN2CCCCC2)cc(-c2n[nH]c3ccc(-c4nc[nH]n4)cc23)c1,scaled lipid accumulation score,[2],1.28 (active)
CCCCC[C@H](O)/C=C/C1=C(C/C=C\CCCC(=O)O)C(=O)CC1 [Prostaglandin B2],scaled lipid accumulation score,[6],≤ 0 and ≤ -0.021
CC(=N)NCCCC[C@H](N)C(=O)O [L-NIL hydrochloride],scaled lipid accumulation score,[2],0.025
CCCCCCCCCCCC(=O)c1nc2ncccc2o1,scaled lipid accumulation score,[6],≤ 0
CCCCC/C=C\C/C=C\CCCCCCCC(=O)NCC(=O)O [N-linoleoylglycine],scaled lipid accumulation score,[6],≤ -0.021
CCCCC(CC)COc1ccc(-c2nc(-c3ccc(OC)cc3)nc(-c3ccc(OCC(CC)CCCC)cc3O)n2)c(O)c1 (configuration not stated),scaled lipid accumulation score,[2],≤ 0
"CCCCCC=CCC=CCCCCCCCCCC(=O)O [11(Z),14(Z)-Eicosadienoic Acid]",scaled lipid accumulation score,[6],≤ 0
Cc1cccc(Nc2nc(-c3ccncc3)cs2)c1 [listing 1 of 2 here],scaled lipid accumulation score,[1],0.881 (active)
same,scaled lipid accumulation score,[2],1.24 (active)
Oc1ccc(Nc2nc(-c3ccc(Cl)cc3)cs2)cc1,scaled lipid accumulation score,[3],≤ -0.001
same,scaled lipid accumulation score,[4],≤ -0.001
same,scaled lipid accumulation score,[5],≤ -0.001
same,scaled lipid accumulation score,[1],≤ -0.009
same,scaled lipid accumulation score,[2],0.141 and 0.011
Oc1ccc(Nc2nc(-c3ccc(Cl)cc3)cs2)cc1 [Sphingosine Kinase Inhibitor 2],scaled lipid accumulation score,[6],0.058
Cc1cccc(Nc2nc(-c3ccncc3)cs2)c1 [listing 2 of 2 here],scaled lipid accumulation score,[6],≤ 0
C[C@H]1Oc2cc(cnc2N)-c2c(nn(C)c2C#N)CN(C)C(=O)c2ccc(F)cc21,scaled lipid accumulation score,[3],≤ 0
same,scaled lipid accumulation score,[4],≤ 0
same,scaled lipid accumulation score,[5],0.031
same,scaled lipid accumulation score,[2],≤ 0
C[C@H]1COc2c(C3(N)CC3)c(F)cc3c(=O)c(C(=O)O)cn1c23 [Pazufloxacin],scaled lipid accumulation score,library stock concentration: 6.3 mM,≤ 0
C[C@H]1COc2c(C3(N)CC3)c(F)cc3c(=O)c(C(=O)O)cn1c23,scaled lipid accumulation score,[2],0.025 and ≤ 0
Clc1ccccc1C(c1ccccc1)(c1ccccc1)n1ccnc1 [Clotrimazole],scaled lipid accumulation score,,≤ 0
same,scaled lipid accumulation score,[1],≤ 0
same,scaled lipid accumulation score,library stock concentration: 5.8 mM,≤ -0.001
same,scaled lipid accumulation score,[2],≤ 0
N=C(N)NC(=O)c1nc(Cl)c(N)nc1N [Amiloride hydrochloride dihydrate],scaled lipid accumulation score,,≤ 0
CS(=O)(=O)O.N=C(NC(=O)c1nc(Cl)c(N)nc1N)Nc1ccccc1 [Phenamil methanesulfonate],scaled lipid accumulation score,[2],1.15 (active)
N=C(N)NC(=O)c1nc(Cl)c(N)nc1N,scaled lipid accumulation score,library stock concentration: 18.8 mM,≤ -0.021
N=C(NC(=O)c1nc(Cl)c(N)nc1N)Nc1ccccc1 [Phenamil],scaled lipid accumulation score,library stock concentration: 16.4 mM,1.07 (active)
N=C(N)NC(=O)c1nc(Cl)c(N)nc1N [Amiloride hydrochloride],scaled lipid accumulation score,library stock concentration: 7.5 mM,≤ -0.001
same,scaled lipid accumulation score,[2],≤ 0
N=C(N)NC(=N)Nc1ccccc1 [1-Phenylbiguanide hydrochloride],scaled lipid accumulation score,[2],≤ 0
CC(=O)Nc1ccccc1 [Acetanilide],scaled lipid accumulation score,[1],≤ 0
same,scaled lipid accumulation score,[2],≤ 0 and 0.04
N=C(N)NC(=O)c1nc(Cl)c(N)nc1N [Amiloride HCl],scaled lipid accumulation score,[1],≤ 0
same,scaled lipid accumulation score,[2],≤ 0
N=C(N)NC(=O)c1nc(Cl)c(N)nc1N [Amiloride],scaled lipid accumulation score,library stock concentration: 8.7 mM,≤ -0.006
